Screens: PubChem, Broad Institute
YB-1 expression = YB-1 expression inhibition; U2OS, qRT-PCR YB-1 vs CDIP delta delta Cp, 16 h; hits give high values; zero = DMSO, each unit about twofold; delta delta Cp (YB-1 minus CDIP) (no concentration beside the values); 30,000 tested, 0.37% active; AID 434959;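 active means delta delta Cp rounded down to an integer at or above 3, about 3 SD of DMSO wells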;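 further: higher means less YB-1 transcript or more CDIP transcript relative to DMSO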
BJeLR viability = BJeLR cell viability reduction; BJeLR fibroblasts viability, CellTiterGlo ATP luminescence, 48 h; HRASV12, hTERT and SV40 LT/ST transformed; viability loss activity score, % (test concentration not listed); 30,000 tested, 0.64% active; in the data active means viability loss activity score above about 50%; inconclusive means no clear call, values can overlap the other calls; inactive means below about 35%;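 further: higher score means fewer live cells and less ATP luminescence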
MITF inh = MITF inhibition; TRPM1 promoter luciferase, luminescence, 24 h; inhibition, % (concentration not given with the values); 37,000 tested, 0.28% active; in the data active means inhibition above about 85%; inconclusive means no clear call, values can overlap the other calls; inactive means below about 68%;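 further: human melanocyte line stably carrying TRPM1 promoter luciferase reporter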
U2OS ROS induce = raises reactive oxygen species in U2OS cancer cells | U2OS ROS induction, H2DCF-DA fluorescence | ROS induction (% of piperlongumine), % at 10 µM | 46,000 tested, 2% active | AID 624156; in the data active means ROS induction above about 79%, passing the limit was not always enough; inconclusive means no clear call, values can overlap the other calls;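 further: 0% = DMSO vehicle median and 100% = reference compound median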
Numbers without * were called inactive; u = inconclusive; x = not tested or not shown. Only some compounds are listed: those with a hit (about 2.5% of all), similar ones and a draw of the others.

SMILES	YB-1 expression	BJeLR viability	MITF inh	U2OS ROS induce
C[C@H]1CC[C@@H]2[C@@H](C(=O)c3c(O)c([C@]4(O)CC[C@@H](O)[C@H]5O[C@H]54)cn(O)c3=O)[C@@H](C)C=C[C@H]2C1	1.7	53*	67	-6
C[C@H](CO)N1C[C@H](C)[C@H](CN(C)CC2CC2)OCc2cnnn2CCCC1=O	0.012	x	x	137*
CC(C)(C)C(=O)CSc1ncnc2sc3c(c12)CCCC3	x	x	-53	30
CC(c1ccncc1)N(CCN(C)C)C(=S)Nc1cc(F)cc(F)c1 (stereo not given)	x	-1	x	2
CC(Nc1cc(C)ccn1)=C(C#N)C#N	x	-2	x	-4
CC1CCC/C=C/C(=O)c2c(O)cc(O)cc2CC(=O)O1 (stereo not given)	0.2	4	38	91*
CCCc1nc2sc3c(N4CCCC4)ncnc3c2c2c1CCCC2	x	-1	x	x
C=C(C)C(=O)O[C@H]1[C@H]2C(=C)C(=O)O[C@@H]2C[C@@H](C)/C=C/C(=O)[C@](C)(O)[C@@H]1OC(=O)C(=C)C	0.48	72*	u	56
Cc1ccc(NC(=O)c2cnc3ccc(S(=O)(=O)N(C)C4CCCCC4)cc3c2Cl)cc1F	x	1	x	-13
C[C@H](CO)N1C[C@H](C)[C@H](CN(C)CC2CC2)Oc2c(NC(=O)CCCCCC(=O)Nc3ccccc3N)cccc2C1=O	0.0028	x	0	-7
Cc1ccc(S(=O)(=O)Nc2ccc3c(c2)CC(=O)N([C@@H](C)CO)C[C@@H](C)[C@@H](CN(C)S(=O)(=O)c2ccc(Cl)cc2)O3)cc1	-0.062	x	7	15
CC(C)CCNc1cc(C(C)C)c(C#N)c2nc3ccccc3n12	x	5	x	197*
CC1CC(=O)N(c2ccc(OC(F)(F)F)cc2)C1=O (stereo not given)	x	-3	x	x
CCOC(OCC)P(=O)(O)CCCNCc1ccc(Cl)c(Cl)c1	0.096	29	88*	8
CCOC(=O)c1cn(CC(=O)Nc2ccccc2)nn1	x	-7	x	x
COC(=O)C1(Cc2ccc(O)cc2)OC(=O)C(OC)=C1c1ccc(O)cc1 (stereo not given)	4.4*	6	0	-5
O=C(C1CCCN(Cc2ccco2)C1)N1CCCCCC1 (stereo not given)	x	1	x	-14
C[C@@H]1CN([C@@H](C)CO)C(=O)CCCn2nncc2CO[C@H]1CN(C)C(=O)c1ccc2ccn(C)c2c1	-0.16	x	x	94*
COc1ccc(NC(=O)Nc2ccc3c(c2)CC(=O)N([C@@H](C)CO)C[C@@H](C)[C@@H](CN(C)C(=O)NC2CCCCC2)O3)cc1	0.44	x	-13	15
CC(/C=C/C1(O)C(C)CC(O)CC1(C)C)OC1OC(CO)C(O)C(O)C1O (stereo not given)	1.9	x	x	-6
O=C(N/N=C\c1cccc(O)c1O)c1ccccc1O	0.58	x	x	-20
CCOC(=O)c1nc2c(o1)NC(N)=C(C#N)C2c1ccc(Cl)cc1 (stereo not given)	-0.11	1	-2	5
CC1C(=O)ON(c2ccccc2)C(=O)N1C (stereo not given)	x	1	x	-7
CCC(Sc1nc2ccccc2c2nc(C)nn12)C(=O)Nc1cc(OC)ccc1OC (stereo not given)	x	0	x	28
C[C@@H]1CCCCO[C@@H](CN(C)S(=O)(=O)c2cn(C)cn2)[C@@H](C)CN([C@H](C)CO)C(=O)c2cc(NC(=O)C3CCCCC3)ccc2O1	-0.68	x	-6	126*
SMILES	YB-1 expression	BJeLR viability	MITF inh	U2OS ROS induce
COc1ccc(C2C(C(=O)Nc3cc(OC)c(Cl)cc3OC)=C(C)Nc3ncnn32)c(OC)c1 (stereo not given)	x	x	0	136*
O=S(=O)(c1ccc(Cl)cc1)N1CCc2ccccc21	-0.24	5	48	87*
Oc1ccccc1-c1nnc(SCc2ccccc2)n1-c1ccccc1	x	-3	x	-11
COc1cc(NC(=O)c2ccc(CSC3CCCCC3)cc2)cc(OC)c1OC	x	0	x	135*
COc1c(-c2coc3cc4c(cc3c2=O)CC(O)C(C)(C)O4)ccc2c1C=CC(C)(C)O2 (stereo not given)	0.11	15	99*	22
Cc1ccc(-c2nnc(N3CCN(C(=O)CSc4nc(C)cc(C)n4)CC3)c3ccccc23)cc1	x	x	45	x
COc1ccccc1N(CC(=O)N(C)Cc1ccccc1)S(C)(=O)=O	x	2	x	-13
CCN(CC)c1c(C#N)c(SCC(=O)c2cccs2)cc2c1CCCC2	0.65	13	8	92*
C[C@@H]1CN([C@@H](C)CO)C(=O)c2cccc(NC(=O)CCCCCC(=O)Nc3ccccc3N)c2O[C@@H]1CN(C)Cc1ccc(Oc2ccccc2)cc1	-0.16	x	2	136*
